Source: the supplement of paper PMC9262897, “Low-cost anti-mycobacterial drug discovery using engineered E. coli” (Nature Communications, 2022)
Counter-ions that a name gives are not always drawn. ± gives the standard deviation of the averaged measurements.

Columns and labels:
Assay in all cases: growth (OD600 after 10 h); higher = more growth (less inhibition)
[1] = test system: E. coli TESEC Alr+ wild-type control; settings: compound 0.1 mM; raw OD600 reference: median of DMSO wells 0.241, cell-free background 0.041
Method: (§1)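 TESEC Mtb Alr E. coli, or the Alr+ wild-type control, in 384-well plates with Prestwick library compounds at 0.1 mM and 1% DMSO, across arabinose induction levels of 1E3 to 1E7 nM. Growth is read as OD600 after 10 h at 37 °C in triplicate biological replicates.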

E. coli TESEC Mtb Alr [2] = settings: compound 0.1 mM
Method: as §1

E. coli TESEC Mtb Asd = settings: compound 0.1 mM
Method: (§2)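 TESEC E. coli strains in which the native enzyme is deleted and replaced by arabinose-inducible Mtb Asd, DapB, CysH or TrpD, each grown in its selective medium. Strains were screened against the Prestwick library at 0.1 mM and 1% DMSO in 384-well format at low and high arabinose induction. Growth is read as OD600 after 10 h in triplicate.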

E. coli TESEC Mtb DapB = settings: compound 0.1 mM
Method: as §2

[3] = test system: E. coli TESEC Alr+ wild-type control; settings: compound 0.1 mM; raw OD600 reference: median of DMSO wells 0.49, cell-free background 0.052
Method: (§3)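 TESEC Mtb Alr E. coli (ΔaraC ΔtolC ΔentC Δalr ΔdadX, arabinose-inducible Mtb Alr) or the Alr+ wild-type control strain, grown in defined M9-fructose medium without D-alanine in 96-well plates with Prestwick library compounds at 0.1 mM and 1% DMSO. Low Alr induction is 0.1 µM arabinose and high induction is 10 mM arabinose.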

E. coli TESEC Mtb Alr [4] = settings: compound 0.1 mM; remark: listed apart in the source
Method: as §3

[5] = arabinose 1000 nM, raw OD600 reference: median of DMSO wells 0.294, cell-free background 0.041
[6] = arabinose 10000 nM, raw OD600 reference: median of DMSO wells 0.264, cell-free background 0.041
[7] = arabinose 100000 nM, raw OD600 reference: median of DMSO wells 0.201, cell-free background 0.041
[8] = arabinose 1000000 nM, raw OD600 reference: median of DMSO wells 0.193, cell-free background 0.041
[9] = arabinose 10000000 nM, raw OD600 reference: median of DMSO wells 0.146, cell-free background 0.041
[10] = arabinose induction (level): High, raw OD600 reference: median of DMSO wells 0.331, cell-free background 0.041
[11] = arabinose induction (level): Low, raw OD600 reference: median of DMSO wells 0.417, cell-free background 0.041
[12] = arabinose induction (level): High, raw OD600 reference: median of DMSO wells […], cell-free background 0.041
[13] = arabinose induction (level): Low, raw OD600 reference: median of DMSO wells 0.227, cell-free background 0.041
[14] = arabinose 100 nM, raw OD600 reference: median of DMSO wells 0.413, cell-free background 0.052
[15] = arabinose 10000000 nM, raw OD600 reference: median of DMSO wells […], cell-free background 0.052

Row | SMILES | growth [1] | growth (E. coli TESEC Mtb Alr [2]; [5]) | growth (E. coli TESEC Mtb Alr [2]; [6]) | growth (E. coli TESEC Mtb Alr [2]; [7]) | growth (E. coli TESEC Mtb Alr [2]; [8]) | growth (E. coli TESEC Mtb Alr [2]; [9]) | growth (E. coli TESEC Mtb Asd; [10]) | growth (E. coli TESEC Mtb Asd; [11]) | growth (E. coli TESEC Mtb DapB; [12]) | growth (E. coli TESEC Mtb DapB; [13]) | growth [3] | growth (E. coli TESEC Mtb Alr [4]; [14]) | growth (E. coli TESEC Mtb Alr [4]; [15])
1 | CC(=O)[C@@]1(O)CC[C@H]2[C@@H]3C[C@H](C)C4=CC(=O)C=C[C@]4(C)[C@@]3(F)[C@@H](O)C[C@@]21C [Fluorometholone] | 0.235 ± 0.021 | 0.308 ± 0.011 | 0.248 ± 0.011 | 0.2 ± 0.018 | 0.13 ± 0.007 | 0.153 ± 0.0031 | 0.457 ± 0.013 | 0.428 ± 0.019 | 0.209 ± 0.0065 | 0.272 ± 0.017 | 0.447 ± 0.013 | 0.423 ± 0.007 | 0.334 ± 0.049
2 | CNCC[C@@H](Oc1ccccc1C)c1ccccc1 [Tomoxetine hydrochloride] | 0.216 ± 0.0098 | 0.254 ± 0.0027 | 0.272 ± 0.0044 | 0.211 ± 0.019 | 0.139 ± 0.0019 | 0.173 ± 0.0034 | 0.205 ± 0.024 | 0.294 ± 0.021 | 0.18 ± 0.0036 | 0.263 ± 0.047 | 0.441 ± 0.016 | 0.407 ± 0.0067 | 0.326 ± 0.018
3 | N=C(N)c1ccc(OCCCCCOc2ccc(C(=N)N)cc2)cc1 [Pentamidine isethionate] | 0.0725 ± 0.0026 | 0.0837 ± 0.0024 | 0.0536 ± 0.0012 | 0.0903 ± 0.001 | 0.0538 ± 0.0022 | 0.095 ± 0.001 | 0.0804 ± 0.013 | 0.0745 ± 0.01 | 0.224 ± 0.008 | 0.0531 ± 0.0065 | 0.194 ± 0.068 | 0.28 ± 0.16 | 0.0605 ± 0.0026
4 | CC(Oc1c(Cl)cccc1Cl)C1=NCCN1 (configuration not stated) [Lofexidine] | 0.211 ± 0.008 | 0.27 ± 0.0089 | 0.259 ± 0.016 | 0.179 ± 0.015 | 0.172 ± 0.0071 | 0.139 ± 0.0016 | 0.261 ± 0.069 | 0.464 ± 0.093 | 0.205 ± 0.013 | 0.206 ± 0.012 | 0.555 ± 0.044 | 0.406 ± 0.0098 | 0.331 ± 0.032
